Data: PubChem BioAssay (NCATS)
Records with an inconclusive call do not appear. The source made the active and inactive calls. The call rests on the fitted dose curve; in most records, active means well fitted curve in the direction sought with a large enough effect; inconclusive means small, poorly fitted or top-dose-only effect, or another doubt; inactive means no such curve, though single readings can be large; an effect the other way counts as inactive or inconclusive.

Tests used:
[1] = Cellular Toxicity (caspase-3) Mesangial (AID 660); conditions: mesangial cells, normalized: DMSO 0%, 100 µM tamoxifen 100%; at 91.7 µM (top of the series);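 further: combined caspase 3 and 7 activity read by Caspase-Glo luminescence; cells exposed to compound for 16 h before the caspase read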
Outline: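 Luminescent Caspase-Glo 3/7 readout (aminoluciferin substrate cleavage, 20 min RT) after 16 h compound exposure at 37 °C of normal human mesangial cells. Signal increase normalized between DMSO basal and 100 uM tamoxifen; Hill-equation AC50.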

[2] = Cellular Toxicity (caspase-3) SK-N-SH (AID 661);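 further: cells exposed to compound for 16 hours; 0% = DMSO basal and 100% = 10 µM staurosporine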
Outline: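 Luminescent Caspase-Glo 3/7 read-out after 16 hr compound exposure of SK-N-SH neuroblastoma cells at 37 °C. Signal increase normalized to DMSO (basal) and 10 uM staurosporine (100%); AC50 from Hill equation fits of qHTS concentration-response data.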

[3] = Cellular Toxicity (caspase-3) H-4-II-E (AID 663); conditions: H-4-II-E rat hepatoma, scaled: DMSO 0%, 100 µM tamoxifen 100%; at 92.2 µM (top of the series);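 further: cells exposed to compound for 16 hr before readout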
Outline: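 Caspase 3/7 activation measured in H-4-II-E cells in complete culture medium after 16 hr treatment at 37 °C, using luciferase-coupled substrate readout; AC50 values come from Hill-equation fits of normalized concentration-response data.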

[4] = Cellular Toxicity (caspase-3) Hek293 (AID 664); conditions: HEK293 caspase-3 activation, DMSO = 0%, 100 µM tamoxifen = 100%; at 92.2 µM (top of the series);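 further: cells exposed to compound for 16 h at 37 °C before readout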
Outline: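 Luminescent Caspase-Glo 3/7 readout (aminoluciferin release) in HEK293 cells after 16 h compound treatment, 37 °C. Normalization: DMSO = basal, 100 uM tamoxifen = 100% stimulation. Concentration-response fitted with standard Hill equation for AC50.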

[5] = Cellular Toxicity (caspase-3) N2a (AID 665);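 further: compound exposure lasted 16 h at 37 °C before readout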
Outline: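 Luminescent Caspase-Glo 3/7 readout in N2a mouse neuroblastoma cells after 16 h compound exposure at 37 °C. Signal scaled to DMSO (basal) and 10 uM staurosporine (100%). Concentration-response fitted with Hill equation for AC50.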

[6] = Cellular Toxicity (caspase-3) Renal Proximal Tubule (AID 667); conditions: Potency: caspase-3 activation;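 further: cells exposed to compound for 16 hours at 37 °C before detection; 0% = DMSO basal and 100% = 10 µM staurosporine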
Outline: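 Luminescent caspase 3/7 signal from peptide-aminoluciferin cleavage measures apoptosis in freshly isolated rat kidney proximal tubule cells after 16 h compound exposure. Concentration-response data are normalized to DMSO and 10 uM staurosporine, and AC50 values come from Hill equation fits.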

[7] = target: Cytochrome P450 3A4 (Homo sapiens) (UniProt P08684); experiment: qHTS Assay for Inhibitors and Substrates of Cytochrome P450 3A4 (AID 884); further: on the % scale 0 is the no-effect control and ±100 the full control effect; nearly all actives have a fitted effect of over 50% in size
Chain of Cytochrome P450 3A4 (Homo sapiens) (P08684 whole entry, looked up): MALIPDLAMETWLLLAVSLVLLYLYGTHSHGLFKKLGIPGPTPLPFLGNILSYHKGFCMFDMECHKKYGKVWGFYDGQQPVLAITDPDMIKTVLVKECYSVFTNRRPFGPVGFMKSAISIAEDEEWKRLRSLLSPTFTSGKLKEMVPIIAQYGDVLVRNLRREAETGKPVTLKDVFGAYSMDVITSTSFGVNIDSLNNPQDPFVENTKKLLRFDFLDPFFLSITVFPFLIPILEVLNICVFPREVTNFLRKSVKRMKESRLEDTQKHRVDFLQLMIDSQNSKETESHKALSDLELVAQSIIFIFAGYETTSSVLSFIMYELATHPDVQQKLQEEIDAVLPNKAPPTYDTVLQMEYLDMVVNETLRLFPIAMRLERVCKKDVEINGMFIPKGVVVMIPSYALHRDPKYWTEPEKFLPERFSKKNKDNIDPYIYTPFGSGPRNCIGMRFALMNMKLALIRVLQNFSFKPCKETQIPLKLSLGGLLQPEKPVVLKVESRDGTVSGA
Outline: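 Luminescent readout of luciferin produced by CYP3A4 (20 nM) dealkylation of Luciferin-PPXE, 25 uM (its KM). NADPH-driven reaction ran 60 min at RT after 10 min compound preincubation; data scaled to 57 uM ketoconazole as 100% inhibition.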

[8] = Cell Viability - LYMP2-001 (AID 921);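 further: cells exposed to compound for 24 h at 37 °C; 0% = DMSO only and full inhibition = tetraoctylammonium bromide control wells; nearly all actives have a fitted effect of over 70% in size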
Outline: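 CellTiter-Glo luminescence (intracellular ATP) after 24 hr compound exposure at 37 C, 2500 lymphoblastoid cells/well in complete medium. AC50 fitted with standard Hill equation; tetraoctylammonium bromide positive control.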

[9] = Cellular Toxicity (caspase-3) NIH 3T3 (AID 666);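 further: 0% = DMSO basal and 100% = 100 µM tamoxifen stimulation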
Outline: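 NIH 3T3, 1000 cells/well, 5 hr settle then 16 hr compound at 37°C; Caspase-Glo 3/7, 20 min RT, luminescence. DMSO = basal, 100 uM tamoxifen = 100%. Hill-equation AC50, qHTS.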

[10] = target: Cytochrome P450 3A4 (Homo sapiens) (UniProt P08684); experiment: qHTS Assay for Activators of Cytochrome P450 3A4 (AID 885); further: nearly all actives have a fitted effect of over 65% in size
Outline: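 Human CYP3A4 dealkylates Luciferin-PPXE to luciferin, which luciferase detection converts to light. Substrate was at its KM (25uM), buffer 200mM KPO4, reaction 60 min at RT.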

CCN(Cc1ccccc1)c1ccccc1
inactive: caspase-3 activation [1] -0.109% | outcome [2] | caspase-3 activation [3] 0.0577% | caspase-3 activation [4] -1.67% | outcome [5] | Potency [6] | Potency [7] | Potency [8]

CC(=O)CC(C)C
inactive: caspase-3 activation [1] 0.196% | outcome [2] | caspase-3 activation [3] 1.31% | caspase-3 activation [4] -0.532% | outcome [5] | Potency [6] | Potency [7] | Potency [8]

CCCC=O
inactive: caspase-3 activation [1] -0.494% | outcome [2] | caspase-3 activation [3] -1.37% | caspase-3 activation [4] -2.73% | outcome [5] | Potency [6] | Potency [7]

CCCCC(CC)COC(=O)CCCCC(=O)OCC(CC)CCCC (stereo unspecified)
inactive: caspase-3 activation [1] 0.289% | outcome [2] | caspase-3 activation [3] -0.0264% | caspase-3 activation [4] 0.675% | outcome [5] | outcome [9] | Potency [6] | Potency [8]

O=Cc1ccc(CO)o1
inactive: caspase-3 activation [1] -0.0811% | outcome [2] | caspase-3 activation [3] 1.58% | caspase-3 activation [4] -1.08% | outcome [5] | Potency [6] | Potency [7] | Potency [8]

NC=O
inactive: caspase-3 activation [1] -0.458% | outcome [2] | caspase-3 activation [3] 0.414% | caspase-3 activation [4] -1.11% | outcome [5] | Potency [6] | Potency [7] | Potency [8]

CCOC(=O)C(C)C(C)=O (stereo unspecified)
inactive: caspase-3 activation [1] 1.11% | outcome [2] | caspase-3 activation [3] 0.941% | caspase-3 activation [4] -0.825% | outcome [5] | outcome [9] | Potency [6] | Potency [8]

CCCCCO
inactive: caspase-3 activation [1] 1.64% | outcome [2] | caspase-3 activation [3] -0.271% | caspase-3 activation [4] -0.0419% | outcome [5] | Potency [6] | Potency [7] | Potency [8]

Cc1cccc(C(=O)O)c1[N+](=O)[O-]
inactive: caspase-3 activation [1] 0.577% | outcome [2] | caspase-3 activation [3] 0.904% | caspase-3 activation [4] 3.47% | outcome [5] | Potency [6] | Potency [7] | Potency [8]

CC(=C/C=C/C(C)=C/C=C/C=C(C)/C=C/C=C(C)/C=C/C(=O)O)/C=C/C(=O)O
inactive: caspase-3 activation [1] -0.768% | outcome [2] | caspase-3 activation [3] 0.467% | caspase-3 activation [4] -1.17% | outcome [5] | Potency [6] | Potency [7] | Potency [8]

COc1ccc(OC)cc1
inactive: caspase-3 activation [1] 0.503% | outcome [2] | caspase-3 activation [3] -0.441% | caspase-3 activation [4] 0.282% | outcome [5] | Potency [6] | Potency [7] | Potency [8]

C[C@@H]1CC2(OC3C[C@@]4(C)C5=CC[C@H]6C(C)(C)C(O[C@@H]7OC[C@@H](O)[C@H](O)[C@H]7O)CC[C@@]67C[C@@]57CC[C@]4(C)C31)OC(O)C1(C)OC21 (stereo partly specified)
inactive: caspase-3 activation [1] -0.636% | outcome [2] | caspase-3 activation [3] 1.92% | caspase-3 activation [4] 2.55% | outcome [5] | Potency [6] | outcome [10]

Cc1cccc2cccnc12
inactive: caspase-3 activation [1] -0.268% | outcome [2] | caspase-3 activation [3] 0.865% | caspase-3 activation [4] -1.22% | outcome [5] | Potency [6] | Potency [8]

Cc1cc(C2(c3cc(C)c(O)cc3C)OS(=O)(=O)c3ccccc32)c(C)cc1O
inactive: caspase-3 activation [1] -0.0933% | outcome [2] | caspase-3 activation [3] 2.61% | caspase-3 activation [4] 4.58% | outcome [5] | Potency [6] | outcome [10] | Potency [8]

CC(C)N(C)C
inactive: caspase-3 activation [1] 0.455% | outcome [2] | caspase-3 activation [3] 0.576% | caspase-3 activation [4] 1.04% | outcome [5] | Potency [6] | Potency [7] | Potency [8]

O=C(O)c1cc(Cl)cc(Cl)c1
inactive: caspase-3 activation [1] -0.386% | outcome [2] | caspase-3 activation [3] -0.143% | caspase-3 activation [4] 1.27% | outcome [5] | outcome [9] | Potency [6] | Potency [8]

COc1ccc(N=[N+]([O-])c2ccc(OC)cc2)cc1
inactive: caspase-3 activation [1] -3.45% | outcome [2] | caspase-3 activation [3] -3.45% | caspase-3 activation [4] -8.4% | outcome [5] | Potency [6] | Potency [7] | Potency [8]

CCC(=O)/C=C/C1C(C)=CCCC1(C)C (stereo unspecified)
inactive: caspase-3 activation [1] 0.383% | outcome [2] | caspase-3 activation [3] 2.63% | caspase-3 activation [4] 2.12% | outcome [5] | Potency [6] | outcome [10] | Potency [8]

CCCCC(CC)CO (stereo unspecified)
inactive: caspase-3 activation [1] -0.254% | outcome [2] | caspase-3 activation [3] 1.2% | caspase-3 activation [4] 1.6% | outcome [5] | Potency [6] | Potency [7] | Potency [8]

CCOc1ccc(NC(C)=O)cc1N
inactive: caspase-3 activation [1] 0.11% | outcome [2] | caspase-3 activation [3] 0.579% | caspase-3 activation [4] -1.58% | outcome [5] | outcome [9] | Potency [6] | Potency [8]

CC(C)(c1cc(Br)c(OCC(Br)CBr)c(Br)c1)c1cc(Br)c(OCC(Br)CBr)c(Br)c1 (stereo unspecified)
inactive: caspase-3 activation [1] 0.758% | outcome [2] | caspase-3 activation [3] 1.29% | caspase-3 activation [4] 16.5% | outcome [5] | Potency [6] | Potency [7] | Potency [8]

Nc1cc(Cl)c(N)c(Cl)c1
inactive: caspase-3 activation [1] -0.0656% | outcome [2] | caspase-3 activation [3] 1.21% | caspase-3 activation [4] -2.67% | outcome [9] | Potency [6] | outcome [10]

CNC(=O)N(c1ccccc1)c1ccccc1
inactive: caspase-3 activation [1] 0.477% | outcome [2] | caspase-3 activation [3] 1.51% | caspase-3 activation [4] 0.502% | outcome [9] | Potency [6] | Potency [7] | Potency [8]

CCCCOCCOCCOCCCC
inactive: caspase-3 activation [1] -0.157% | outcome [2] | caspase-3 activation [3] -0.168% | caspase-3 activation [4] -0.809% | outcome [9] | Potency [6] | Potency [7] | Potency [8]

Clc1ccccn1
inactive: caspase-3 activation [1] 0.0313% | outcome [2] | caspase-3 activation [3] -0.264% | caspase-3 activation [4] 0.154% | outcome [9] | Potency [6] | Potency [7] | Potency [8]
